Bioassay records (PubChem BioAssay)
A selection: hits, their analogues and other compounds. The true share with any hit is near 3.8%.
HSF1 activator – increases HSF-1 driven luciferase reporter signal | actives 1.7% (n = 300,000) | AID 504408 | activation, % at 9 µM | NIH3T3-HGL HSF-1 luciferase reporter, MG132, 8 h; 100% = twice DMSO control signal;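 active means mean replicate activation of at least 50% with a set share of replicates each reaching 50%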
HSF1 inh – HSF1 inhibition; NIH3T3-HGL HSE-luciferase, MG132-induced, luminescence 8 h; stronger effect = lower value; activity change, negative = inhibition, % at 7.5 µM (by protocol); actives 0.77% (n = 300,000);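 active means more than half of replicate wells show activity change below -50%, luminescence cut by over half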;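 further: luciferase reports HSF-1 transcriptional activity via heat shock element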
Hsp70 act – switches on Hsp70 transcription; HeLa Hsp70 promoter luciferase reporter, luminescence; scaled: vehicle 0, proteasome-inhibitor control 100%; activation, % at 10 µM; actives 0.04% (n = 200,000); AID 1203;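 active means activation above the mean across all tested compounds plus 3 SD, cutoff set per campaign, cut at about 5.5% in these data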
pCIP destab – lowers stability of the mouse p/CIP coactivator protein; F442A p/CIP-EGFP cells, EGFP fluorescence, 16 h; actives 0.01% (n = 290,000); Q05BA5; AID 1984; decrease of EGFP signal, % at 10 µM;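 active means EGFP signal decrease of at least 30% at 10 µM or well 3 SD below plate mean, unless failing retest; inactive means the rest, including hits failing retest or dose response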
Target sequence (Q05BA5 1-1403): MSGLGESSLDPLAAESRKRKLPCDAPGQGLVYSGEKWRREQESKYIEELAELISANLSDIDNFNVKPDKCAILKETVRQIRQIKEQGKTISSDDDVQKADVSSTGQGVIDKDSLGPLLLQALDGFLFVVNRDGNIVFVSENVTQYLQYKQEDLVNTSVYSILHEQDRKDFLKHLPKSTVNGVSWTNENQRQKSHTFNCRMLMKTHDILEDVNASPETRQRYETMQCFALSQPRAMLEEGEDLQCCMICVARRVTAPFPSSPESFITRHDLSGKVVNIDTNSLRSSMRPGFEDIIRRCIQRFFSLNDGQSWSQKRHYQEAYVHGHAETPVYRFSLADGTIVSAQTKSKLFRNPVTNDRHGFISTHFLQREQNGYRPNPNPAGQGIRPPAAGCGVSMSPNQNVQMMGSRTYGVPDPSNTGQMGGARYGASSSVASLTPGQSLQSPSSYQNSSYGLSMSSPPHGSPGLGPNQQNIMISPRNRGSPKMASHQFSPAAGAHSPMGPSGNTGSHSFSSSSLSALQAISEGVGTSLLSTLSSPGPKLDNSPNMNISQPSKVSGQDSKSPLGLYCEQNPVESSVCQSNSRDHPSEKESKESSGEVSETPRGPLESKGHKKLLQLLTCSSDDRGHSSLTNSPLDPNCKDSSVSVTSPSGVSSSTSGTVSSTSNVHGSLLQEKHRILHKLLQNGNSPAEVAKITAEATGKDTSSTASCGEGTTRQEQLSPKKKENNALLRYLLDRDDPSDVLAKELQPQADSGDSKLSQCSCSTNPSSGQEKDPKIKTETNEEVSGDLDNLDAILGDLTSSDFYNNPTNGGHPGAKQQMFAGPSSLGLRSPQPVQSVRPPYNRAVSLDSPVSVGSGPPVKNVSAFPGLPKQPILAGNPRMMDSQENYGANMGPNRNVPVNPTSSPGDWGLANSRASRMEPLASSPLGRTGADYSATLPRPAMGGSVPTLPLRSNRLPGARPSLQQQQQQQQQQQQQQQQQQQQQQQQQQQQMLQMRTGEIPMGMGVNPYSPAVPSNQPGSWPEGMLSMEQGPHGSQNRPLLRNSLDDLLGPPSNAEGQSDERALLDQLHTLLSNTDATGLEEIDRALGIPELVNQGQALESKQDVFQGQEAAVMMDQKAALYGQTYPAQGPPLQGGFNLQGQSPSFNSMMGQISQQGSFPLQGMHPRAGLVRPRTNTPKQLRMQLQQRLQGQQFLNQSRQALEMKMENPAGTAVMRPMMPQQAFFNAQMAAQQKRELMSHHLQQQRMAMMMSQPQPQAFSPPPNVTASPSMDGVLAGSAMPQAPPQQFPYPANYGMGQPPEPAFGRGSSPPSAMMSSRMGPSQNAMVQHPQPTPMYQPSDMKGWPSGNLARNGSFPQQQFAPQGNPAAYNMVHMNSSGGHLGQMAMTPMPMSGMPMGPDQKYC
NALP1 inh – blocks the NALP1 inflammasome reconstituted in yeast; S. cerevisiae NALP1/ASC/caspase-1 growth, X-gal OD620, 72 h; inhibition, % at 10 µM; actives 0.61% (n = 280,000); AID 2071; in the data active means inhibition mostly above about 24%, no sharp cut-off; inactive means mostly below about 32%
HSP90 inh – HSP90 refolding inhibition in rabbit reticulocyte lysate; AID 1789; actives 0.91% (n = 290,000); luciferase refolding luminescence, 3 h; inhibition, % at 5.6 µM;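 active means inhibition above the screen-wide mean plus 3 SD, computed separately per campaign, cut at about 16% in these data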;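 further: inhibitors lower the luminescence because luciferase stays unfolded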
Each line names hits and unclear results; the compound was inactive in the other large screens; ! = not active in a repeat.

COc1ccccc1N1CCN(C(=O)CCNS(=O)(=O)c2ccc3c(c2)CCC(=O)N3)CC1	HSP90 inh 16.3
CC(C)(C)c1cc(C(=O)N/N=C/c2ccc(-c3ccccc3[N+](=O)[O-])o2)n[nH]1	none (no result: Hsp70 act)
O=C(Nc1ccc(Cl)cc1Cl)N1CCN(c2ncccn2)CC1	NALP1 inh 42
CC(C)C(c1nnnn1C1CCCC1)N1CCc2ccccc21 (stereo not drawn)	none (no result: HSF1 activator, HSF1 inh)
CCOC(=O)c1ccccc1NC(=O)c1cc2ccccc2o1	none (no result: Hsp70 act)
Oc1c(C(Nc2nccs2)c2ccc(C(F)(F)F)cc2)ccc2cccnc12 (stereo not drawn)	HSF1 inh -59.5
COc1ccc(C2Nc3ccccc3C(=O)N2Cc2ccco2)cc1COc1ccc(F)cc1 (stereo not drawn)	HSF1 activator 103.0
COc1ccccc1C(=O)NC(=S)Nc1ccccc1N1CCCC1	HSF1 inh -57.8 (no result: Hsp70 act)
Cc1ccc(C(=O)NC(=C(Cl)Cl)S(=O)(=O)c2ccc(Cl)cc2)cc1	HSF1 activator 185
Clc1ccc2nc(CSc3nc4ccccc4o3)cn2c1	HSF1 activator 100
O=C(CCl)N1N=C(c2ccco2)CC1c1ccco1 (stereo not drawn)	none (no result: Hsp70 act)
COc1ccc(OCC(O)CN2CCN(Cc3ccc4c(c3)OCO4)CC2)cc1 (stereo not drawn)	none
COc1ccc(NC(=O)COC(=O)Cc2c(F)cccc2Cl)cc1OC	none
O=[N+]([O-])c1ccc(C(=S)N2CCCC2)cc1	none
O=C(c1ccncc1)N(Cc1cc2ccccc2[nH]c1=O)C1CCCCC1	none
CC(C)N(C(C)C)S(=O)(=O)c1ccc(Cl)nc1	none
COc1cccc(-c2cc(=O)[nH][nH]2)c1	none
Cc1cc(C)nc(NC(=S)NC(=O)c2ccccc2F)n1	none (no result: Hsp70 act, pCIP destab, NALP1 inh, HSP90 inh)
COc1ccc(CNC(=O)C(c2ccc(C)o2)N(C(=O)c2csnn2)c2ccc(C(C)C)cc2)cc1 (stereo not drawn)	HSF1 activator 71
CCN(CC(=O)Nc1c(F)cccc1F)C(=O)COc1cccc2c1OC(C)(C)C2	none (no result: Hsp70 act, pCIP destab, NALP1 inh, HSP90 inh)
O=C(Nc1ccc2c(c1)OCCO2)C1CCN(S(=O)(=O)Cc2ccccc2)CC1	none
CCCN1CCCc2cc(CN(CCCN3CCOCC3)C(=O)Nc3ccc(OCC)cc3)ccc21	NALP1 inh 44.6
COCCNC(=O)c1onc(CSc2ccc(F)c(F)c2)c1C(=O)NCCOC	none (no result: Hsp70 act, pCIP destab, NALP1 inh, HSP90 inh)
O=C(COC(=O)C1CSC2(c3ccc(F)cc3)CCC(=O)N12)NC(=O)NC1CCCC1 (stereo not drawn)	HSF1 activator 57
Cn1cnnc1Sc1ccc(/C=C/C(=O)c2ccc(O)cc2)cc1[N+](=O)[O-]	HSF1 activator 58
Nc1nnc(SCc2ccccc2Cl)s1	none
CC(=O)c1cccc(NC(=S)NC(=O)c2ccccc2)c1	HSF1 activator 55
O=[N+]([O-])c1ccc(Sc2cccc3cccnc23)c2cccnc12	HSF1 activator 110.2
CCCCOc1ccc(/C=C/C2=CC(C)(C)NC(=S)N2)cc1OCC	none
Nn1c(-c2cccs2)nc2sc3c(c2c1=O)CCCC3	HSF1 activator 70.3
CCOc1ccccc1Nc1ccc(C(=O)O)cc1N	none (no result: Hsp70 act)
Nc1ccc2nc(SCc3ccc([N+](=O)[O-])cc3)sc2c1	HSF1 activator 98.4
O=C(c1ccccc1)N1CCN(c2ncnc3c2cnn3-c2ccccc2)CC1	none
CSc1ccc(S(=O)(=O)N2CCC(C(=O)NCc3cccnc3)CC2)cc1	none (no result: Hsp70 act)
C=CC[n+]1c(-c2ccc(OC)cc2)csc1NNC(=O)Nc1ccccc1	HSF1 activator 54
CCOc1ccc(NC(=O)C2CCN(S(=O)(=O)c3cccs3)CC2)cc1	NALP1 inh 39 (no result: Hsp70 act)
Cc1csc(NC(=O)/C=C/c2ccc(C)o2)n1	none
Cc1ccccc1N(CC(=O)NCc1ccc2c(c1)OCO2)C(=O)C1CSC(=O)C1 (stereo not drawn)	none (no result: Hsp70 act)
CCOC(=O)C(=CNNc1c(C)csc1C(=O)OC)C(=O)OCC	none (no result: Hsp70 act)
COc1ccccc1C(=O)NC(=S)N1CCc2ccccc21	none
CCCSc1nsc(NC(=O)Nc2ccc(F)cc2F)n1	HSF1 activator 68.4 (no result: Hsp70 act)
Cc1nc(S(=O)(=O)c2ccc(Cl)cc2)c(NCc2ccccc2)o1	HSF1 activator 64.1
O=C(CN(C(=O)c1csnn1)c1ccc(Cl)cc1)NCc1ccc2c(c1)OCO2	none (no result: Hsp70 act)
CNC(=S)Nc1cccc(C(C)=O)c1	none
COc1ccc(OCC(O)CNC(=O)Nc2cccc3ccccc23)cc1 (stereo not drawn)	none (no result: Hsp70 act)
CC1(OC(=O)CCc2ccccc2)C(=O)C=C2C=C(C3CC3)OC=C2C1=O (stereo not drawn)	none (no result: Hsp70 act, pCIP destab, NALP1 inh, HSP90 inh)
CCOc1ccc(-c2ccc(C=O)o2)c([N+](=O)[O-])c1	HSF1 activator 109.0
O=C(NCC1CCCO1)c1cncc(Br)c1 (stereo not drawn)	none
CCCCCOc1ccc(/C(C)=N/NC2=NCCN2)cc1	none (no result: Hsp70 act)
Cc1ccc(C(=O)Nc2ccccc2C(=O)Nc2ccccn2)cc1Cl	none (no result: Hsp70 act)
Cc1cccc(CS(=O)(=O)c2ncc(Cl)c(C(=O)Nc3c(C)cccc3C)n2)c1	HSF1 activator 482 (no result: Hsp70 act)
CCCc1cc(=O)oc2c(CN(CC)CC)c(O)c(Cl)cc12	NALP1 inh 35.1 (no result: Hsp70 act)
CS(=O)(=O)/C(C#N)=C/c1c(-c2ccccc2)nc2n1CCS2	none (no result: Hsp70 act, NALP1 inh)
Cc1cc2cc(CN(Cc3cccs3)C(=S)NCc3ccco3)c(=O)[nH]c2cc1C	HSF1 activator 63.3
COC(=O)Cn1c2ccc(Cl)cc2c2nc(C)sc21	none (no result: Hsp70 act)
CCOc1cc(CNCC(C)C)cc(Cl)c1OCc1ccccc1	NALP1 inh 36
O=C(/C=C/c1ccccc1)N/C(=C/c1ccccc1)C(=O)Nc1cccc(C(=O)O)c1	none (no result: HSF1 activator, HSF1 inh)
Nc1nc(-c2ccc3c(c2)NC(=O)CO3)cs1	none
CCCC(=O)Nc1ccc(Cl)c(NC(=O)c2ccco2)c1	none
O=C(COc1ccc(Br)cc1)Nc1ccc(-c2nnc(-c3ccco3)o2)cc1	HSF1 activator 51.0
Cc1cccc(CS(=O)(=O)c2ncc(Cl)c(C(=O)NCc3ccccc3)n2)c1	HSF1 activator 327 (no result: Hsp70 act)
